{"source": "PubChem BioAssay", "note": "Entries with a potency or affinity are not part of this list. Records with an inconclusive call do not appear. Active and inactive are the calls of the source. Unless noted, how the calls were made is not given here.", "data": [{"assay": "inhibitors of CMV-promoter luciferase reporter, dose response, counter-screen for Pax8 inhibitor project, cell-based, HEK293, luminescence, dry powder (AID 743020;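 active means signal-lowering compounds whose fitted half-maximal concentration is at or below twice the top tested dose in every run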;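 further: HEK293 cells stably expressing the CMV luciferase reporter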)", "details": "SteadyGlo luminescence, 24 h; series mostly up to 35 µM; activity change, negative = inhibition: at the top concentration", "values": [{"smiles": "COc1ccc(C)cc1NC(=O)C1CCCN(S(=O)(=O)c2cccc3nonc23)C1", "note": "(stereo unspecified)", "activity change, negative = inhibition": "4.45% (inactive)"}, {"smiles": "O=C(O)CC(NC(=O)C1c2ccccc2Oc2ccccc21)c1ccc(OC2CCCC2)cc1", "note": "(stereo unspecified)", "activity change, negative = inhibition": "0% (inactive)"}, {"smiles": "CN(C(=O)COC(=O)C1CCN(S(=O)(=O)c2c(Cl)cccc2Cl)CC1)C1CCS(=O)(=O)C1", "note": "(stereo unspecified)", "activity change, negative = inhibition": "27.1% (inactive)"}, {"smiles": "O=C(Cn1cc(C(F)(F)F)ccc1=O)Nc1ccc2c(c1)OCO2", "activity change, negative = inhibition": "6.75% (inactive)"}, {"smiles": "O=C(Nc1ccccc1)N1CCCCN2[C@@H](CO)[C@@H](c3ccc(C#Cc4ccccc4)cc3)[C@@H]2C1", "activity change, negative = inhibition": "-0.507% [at 30 µM] (inactive)"}, {"smiles": "CN1CCN(C(=S)Nc2ccc(Cl)c(Cl)c2)CC1", "activity change, negative = inhibition": "5.89% (inactive)"}, {"smiles": "CC(=O)N/C(=C\\c1ccccc1)C(=O)OCC(=O)NC1CCCC1", "activity change, negative = inhibition": "10.1% (inactive)"}, {"smiles": "O=C(CCN1C(=O)/C(=C/c2ccccc2Cl)SC1=S)Nc1ccccc1C(=O)O", "activity change, negative = inhibition": "-0.752% (inactive)"}, {"smiles": "COc1ccc(NC(=O)C[C@H]2C(=O)N(c3ccc(OC)cc3)C[C@@H]2C)cc1", "activity change, negative = inhibition": "3.81% (inactive)"}, {"smiles": "Nc1ncn([C@H]2C[C@H](O)[C@@H](CO)O2)c(=O)n1", "activity change, negative = inhibition": "2.91% (inactive)"}, {"smiles": "Nc1ccc2c(c1)CC(=O)c1ccccc1S2", "activity change, negative = inhibition": "10.7% (inactive)"}, {"smiles": "O=C(Cc1ccc(F)cc1)OCC(=O)N1CCN(S(=O)(=O)c2ccc(Cl)cc2)CC1", "activity change, negative = inhibition": "-1.89% (inactive)"}, {"smiles": "CCCCC1Cc2[nH]c(=S)[nH]c(=O)c2C(c2ccc(F)cc2)O1", "note": "(stereo unspecified)", "activity change, negative = inhibition": "1.74% (inactive)"}, {"smiles": "Nn1cnnc1N/N=C\\c1ccc(-c2ccccc2[N+](=O)[O-])o1", "activity change, negative = inhibition": "-2.21% (inactive)"}, {"smiles": "COc1ccc(OCCNC(=O)/C=C/c2ccc([N+](=O)[O-])cc2)cc1", "activity change, negative = inhibition": "-9.81% (inactive)"}, {"smiles": "CCCCCCCCNC(=O)c1cnccn1", "activity change, negative = inhibition": "16.6% (inactive)"}, {"smiles": "CCNC(=O)C1(C)CCN(C(=O)c2ccccc2F)C1", "note": "(stereo unspecified)", "activity change, negative = inhibition": "14.9% (inactive)"}]}, {"assay": "non-specific cell cytotoxicity, dose response, cytotoxicity control for PAX8 inhibitor project, plate reader, dry powder samples (AID 743021)", "details": "cell line, non-specific cytotoxicity counter-screen; series mostly up to 35 µM; activity change, negative = cytotoxicity: at the top concentration", "values": [{"smiles": "O=C1c2cccc3c(O)ccc(c23)C(=O)N1c1ccc(Cl)cc1", "activity change, negative = cytotoxicity": "-11.2% (inactive)"}, {"smiles": "CC(=O)Nc1ccc(C(=O)CSc2cc(C)c3cccc(C)c3n2)cc1", "activity change, negative = cytotoxicity": "56.3% (inactive)"}, {"smiles": "COc1ccc(C)cc1NC(=O)C1CCCN(S(=O)(=O)c2cccc3nonc23)C1", "note": "(stereo unspecified)", "activity change, negative = cytotoxicity": "18.7% (inactive)"}, {"smiles": "Fc1ccc(CSc2ccc(-c3ccco3)nn2)cc1", "activity change, negative = cytotoxicity": "-15.2% (inactive)"}, {"smiles": "Cc1cccc(OCc2nc(-c3cccnc3)no2)c1", "activity change, negative = cytotoxicity": "23.1% (inactive)"}, {"smiles": "O=C(O)CC(NC(=O)C1c2ccccc2Oc2ccccc21)c1ccc(OC2CCCC2)cc1", "note": "(stereo unspecified)", "activity change, negative = cytotoxicity": "4.73% (inactive)"}, {"smiles": "O=[N+]([O-])c1ccc2nc(SCc3cn4ccccc4n3)[nH]c2c1", "activity change, negative = cytotoxicity": "3.48% (inactive)"}, {"smiles": "COc1ccc2oc(C)c(C(=O)c3ccc([N+](=O)[O-])cc3)c2c1", "activity change, negative = cytotoxicity": "-3.49% (inactive)"}, {"smiles": "CN(C(=O)COC(=O)C1CCN(S(=O)(=O)c2c(Cl)cccc2Cl)CC1)C1CCS(=O)(=O)C1", "note": "(stereo unspecified)", "activity change, negative = cytotoxicity": "-6.48% (inactive)"}, {"smiles": "O=C(Cn1cc(C(F)(F)F)ccc1=O)Nc1ccc2c(c1)OCO2", "activity change, negative = cytotoxicity": "-10.7% (inactive)"}, {"smiles": "O=C(/C=C/c1ccco1)Nc1nc(-c2ccccc2)cs1", "activity change, negative = cytotoxicity": "5.75% (inactive)"}, {"smiles": "O=C(Nc1ccccc1)N1CCCCN2[C@@H](CO)[C@@H](c3ccc(C#Cc4ccccc4)cc3)[C@@H]2C1", "activity change, negative = cytotoxicity": "-30.5% [at 30 µM] (inactive)"}, {"smiles": "CCCCC(=O)N1CCN(c2ccc(OC)cc2[N+](=O)[O-])CC1", "activity change, negative = cytotoxicity": "28.2% (inactive)"}, {"smiles": "O=C(CSc1cccc[n+]1[O-])Nc1cc(S(=O)(=O)N2CCOCC2)ccc1N1CCOCC1", "activity change, negative = cytotoxicity": "46.5% (inactive)"}, {"smiles": "CCN(C(=O)COC(=O)c1ccc(S(=O)(=O)N2CCCc3ccccc32)cc1)C1CCS(=O)(=O)C1", "note": "(stereo unspecified)", "activity change, negative = cytotoxicity": "-10.6% (inactive)"}, {"smiles": "CN1CCN(C(=S)Nc2ccc(Cl)c(Cl)c2)CC1", "activity change, negative = cytotoxicity": "-13.9% (inactive)"}, {"smiles": "CC(=O)N/C(=C\\c1ccccc1)C(=O)OCC(=O)NC1CCCC1", "activity change, negative = cytotoxicity": "16.8% (inactive)"}, {"smiles": "O=C(CCN1C(=O)/C(=C/c2ccccc2Cl)SC1=S)Nc1ccccc1C(=O)O", "activity change, negative = cytotoxicity": "-6.08% (inactive)"}, {"smiles": "O=C(CSc1nc2ccccc2s1)NCCOc1ccccc1", "activity change, negative = cytotoxicity": "30.6% (inactive)"}, {"smiles": "COc1ccc(NC(=O)C[C@H]2C(=O)N(c3ccc(OC)cc3)C[C@@H]2C)cc1", "activity change, negative = cytotoxicity": "-8.34% (inactive)"}, {"smiles": "Nc1ncn([C@H]2C[C@H](O)[C@@H](CO)O2)c(=O)n1", "activity change, negative = cytotoxicity": "-10.8% [at 16 µM] (inactive)"}, {"smiles": "Cc1nn(CCO)c2nc(-c3cccs3)cc(C(F)(F)F)c12", "activity change, negative = cytotoxicity": "8.93% (inactive)"}, {"smiles": "Cc1cccc(C(=O)Oc2ccc(/C=N/NC(=O)c3ccccc3O)cc2)c1", "activity change, negative = cytotoxicity": "11.8% (inactive)"}, {"smiles": "COc1ccccc1NC1=Nc2cccc3cccc1c23", "activity change, negative = cytotoxicity": "-8.07% (inactive)"}, {"smiles": "O=C(/C=C/c1c(Cl)nc2ccccn12)Nc1ccc(F)cc1", "activity change, negative = cytotoxicity": "-1.18% (inactive)"}, {"smiles": "CCOC(=O)C1(Cc2ccc(OC)cc2)CCN(C(=O)CN2CCCCC2=O)CC1", "activity change, negative = cytotoxicity": "47.4% (inactive)"}, {"smiles": "Cc1cc(=O)oc2ccc(OC(=O)CN3C(=O)c4cccc([N+](=O)[O-])c4C3=O)cc12", "activity change, negative = cytotoxicity": "51.3% (inactive)"}, {"smiles": "Nc1ccc2c(c1)CC(=O)c1ccccc1S2", "activity change, negative = cytotoxicity": "24.4% (inactive)"}, {"smiles": "O=C(Cc1ccc(F)cc1)OCC(=O)N1CCN(S(=O)(=O)c2ccc(Cl)cc2)CC1", "activity change, negative = cytotoxicity": "22.4% (inactive)"}, {"smiles": "Cc1ccc(/C=N/NC(=O)c2ccccn2)o1", "activity change, negative = cytotoxicity": "21.3% (inactive)"}, {"smiles": "CCCCC1Cc2[nH]c(=S)[nH]c(=O)c2C(c2ccc(F)cc2)O1", "note": "(stereo unspecified)", "activity change, negative = cytotoxicity": "14.6% (inactive)"}, {"smiles": "COc1ccc(C2CC(c3ccc(Br)cc3)=NN2C(=S)Nc2ccccc2)cc1", "note": "(stereo unspecified)", "activity change, negative = cytotoxicity": "-15.8% (inactive)"}, {"smiles": "Nn1cnnc1N/N=C\\c1ccc(-c2ccccc2[N+](=O)[O-])o1", "activity change, negative = cytotoxicity": "14% (inactive)"}, {"smiles": "COc1ccc(O)c(C(c2c(C)[nH][nH]c2=O)c2c(C)[nH][nH]c2=O)c1", "activity change, negative = cytotoxicity": "15.2% (inactive)"}, {"smiles": "COc1ccc(OCCNC(=O)/C=C/c2ccc([N+](=O)[O-])cc2)cc1", "activity change, negative = cytotoxicity": "39.3% (inactive)"}, {"smiles": "CCCCCCCCNC(=O)c1cnccn1", "activity change, negative = cytotoxicity": "18.5% (inactive)"}, {"smiles": "CCNC(=O)C1(C)CCN(C(=O)c2ccccc2F)C1", "note": "(stereo unspecified)", "activity change, negative = cytotoxicity": "-18.2% (inactive)"}, {"smiles": "COc1ccc(-c2cn(CC[C@@H]3CC[C@H](NC(=O)Cc4ccccn4)[C@@H](CO)O3)nn2)cc1", "activity change, negative = cytotoxicity": "-0.059% (inactive)"}, {"smiles": "CC1CCN(CCOc2ccc(OCc3ccccc3)cc2)CC1", "activity change, negative = cytotoxicity": "14.8% (inactive)"}]}]}
